Bioassay records as filed in PubChem.
IL1B secr inh: qHTS for Inhibitors of Inflammasome Signaling: IL-1-beta AlphaLISA Primary Screen; THP-1 LPS/ATP IL-1B secretion, AlphaLISA, 16 h; stronger effect = lower value; activity change, % at 57.5 µM; actives 4.7% (n = 360,000); in the data active = activity change below about -50%; inconclusive = mostly about -30% to -49%; note: % is set by controls: 0 for no effect and ±100 for the full control effect
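Secreted IL-1B measured by AlphaLISA bead assay after 16 h compound exposure of THP-1 cells; compounds (final up to 57.5 uM) added 1 h before LPS (250 ng/mL) and ATP (1.25 mM) stimulation; lower signal means less secretion.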
TDP1 cell CPT: qHTS for Inhibitors of human tyrosyl-DNA phosphodiesterase 1 (TDP1): qHTS in cells in presence of CPT; chicken DT40 Tdp1-/-;hTDP1 cells + 20 nM CPT, ATP luminescence, 48 h; Potency, µM (highest dose often 46.2 µM), for the others: top-dose activity change, negative = growth inhibition, hits mostly inhibitors; actives 12% (n = 420,000); note: potency is the fitted concentration of half-maximal effect; % is set by controls: 0 for no effect and ±100 for the full control effect; nearly all actives have a fitted effect of over 55% in size
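Chicken DT40 Tdp1-/- cells stably complemented with human TDP1 were seeded at 400 cells/well in medium containing 20 nM camptothecin, exposed to pin-transferred compounds, and grown at 37 °C for at least 48 hr. Viability was read as ATP luminescence.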
MCF10A rereplic: A quantitative high throughput screen for small molecules that induce DNA re-replication in MCF 10a normal breast cells; MCF 10A DNA re-replication, Hoechst nuclear intensity, 48 h; Potency, µM (doses to about 46.1 µM), for inactives: at the top dose activity, positive = re-replication, usual class: activators; actives 2.9% (n = 350,000); note: potency is the fitted concentration of half-maximal effect; % of control where 0% means no effect; nearly all actives have a fitted effect of over 50% in size
DT40 TDP1 no CPT: qHTS for Inhibitors of human tyrosyl-DNA phosphodiesterase 1 (TDP1): qHTS in cells in absence of CPT | actives 15% (n = 420,000) | DT40 Tdp1-/- hTDP1 cells, no CPT, ATP luminescence, 48 h | Potency, µM (doses to about 46.2 µM), for inactives: at the top dose activity change, negative = growth inhibition, actives largely listed as inhibitors; note: potency is the fitted concentration of half-maximal effect; % is set by controls: 0 for no effect and ±100 for the full control effect; nearly all actives have a fitted effect of over 55% in size
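Readout: luminescence from CellTiter-Glo after 30 min in the dark at RT. Cells: DT40 Tdp1-/- with stable hTDP1, 400/well. Exposure: compounds alone, ≥48 hr, 37 °C.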
SW480 rereplic: A quantitative high throughput screen for small molecules that induce DNA re-replication in SW480 colon adenocarcinoma cells; AID 624297, 2012; actives 1.8% (n = 340,000); Potency, µM (highest dose often 46.1 µM), without a hit: at the top dose re-replication activation, usual class: activators; SW480 DNA re-replication, Hoechst DNA content imaging, 48 h; note: potency is the fitted concentration of half-maximal effect; % of control where 0% means no effect; nearly all actives have a fitted effect of over 55% in size
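Compounds, transferred as 23 nL by pin tool, were incubated with cells for 48 hr; DNA content per nucleus was then quantified by Hoechst staining and fluorescence plate imaging.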
Chronic BCR inh: qHTS Assay to Find Inhibitors of Chronic Active B-Cell Receptor Signaling; AID 493014, 2011; ABC-DLBCL IkBa-CBG/CBR reporter, luminescence ratio, 4 h; actives 0.05% (n = 340,000); Potency, µM (doses to about 46.1 µM), without a hit: at the highest dose activity change, negative = inhibition, most hits filed as inhibitors; active = well fitted inhibition curve with a large enough effect in the signal ratio, with a control signal flat, not every such curve was filed as active; inconclusive = small, poorly fitted or top-dose-only effect, or effect the other way, or a change in a side signal; the % refers to the signal ratio;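 note: potency is the fitted concentration of half-maximal effect; plate controls were basal doxycycline-induced cells for no effect and cells given 10 µM MG132 for full effect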
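TMD8 human ABC-DLBCL cells with doxycycline-inducible IκBα–green luciferase fusion and unfused red luciferase, in 0.5% FBS medium; compounds up to 46 uM, 4 h at 37C. Green/red luminescence ratio, filter-overlap corrected, fitted to concentration-response curves.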
The depositor's hits bear a star; i = inactive; ? = inconclusive; . = not tested or not shown; [ ] = another dose, or the depositor's remark. In the library only some 19% were active in any assay of this set; here they are far more common. Unless noted, calls come from the whole dose curve; as a rule, active = well fitted curve in the direction sought with a large enough effect; inconclusive = small, poorly fitted or top-dose-only effect, or another doubt; inactive = no such curve, though single readings can be large; an effect the other way counts as inactive or inconclusive.

SMILES	IL1B secr inh	TDP1 cell CPT	MCF10A rereplic	DT40 TDP1 no CPT	SW480 rereplic	Chronic BCR inh
C[C@@H]1CN([C@@H](C)CO)C(=O)c2cc(NS(C)(=O)=O)ccc2O[C@@H]1CN(C)Cc1ccc(C(F)(F)F)cc1	4	?	8%	-29%	0%	.
CCOC(=O)N1CCN(S(=O)(=O)c2ccc(C(=O)Nc3sc4c(c3C(N)=O)CCN(CC)C4)cc2)CC1	-68*	?	?	21µM*	778%	?
CN(CC(=O)Nc1ccc(F)cc1)C(=O)c1cn(-c2ccccc2)nc1-c1cccs1	-60*	?	-1%	?	-10%	-4%
O=C(/C=C/c1ccco1)N(Cc1ccc(F)cc1)C1CCS(=O)(=O)C1 (stereo not drawn)	-12	5%	6%	-3%	-1%	-7%
Cc1ccccc1S(=O)(=O)NC(=O)C1(C)CCN1C(=O)COc1ccc(Cl)cc1 (stereo not drawn)	10	2%	.	-9%	.	.
COc1ccccc1-c1ccc(SCc2ccccc2F)nn1	-60*	-20%	4%	?	1%	?
O=C(N/N=C/c1ccc(N2CCOCC2)cc1)c1cccs1	1	?	3%	?	6.5µM*	?
CCOC(=O)c1c(S(=O)(=O)N2CCC(C(=O)Nc3ncccc3C)CC2)c(C)n(C)c1C	.	-12%	.	1%	.	10%
COc1ccccc1N1CCN(C(=O)C2CCCN(c3ncnc4c3nc3n4CCCCC3)C2)CC1 (stereo not drawn)	31	15µM*	7%	16µM*	-22%	10%
Cc1ccc(-n2nc3c(N4CCC(C(=O)NCc5cccc(F)c5)CC4)nnc(C)c3c2C)cc1	?	?	4%	18µM*	-3%	-12%
COc1ccc(C(CNC(=O)c2cccc(S(=O)(=O)N3CCc4ccccc43)c2)N(C)C)cc1 (stereo not drawn)	-75*	?	?	10µM*	?	?
CCOc1ccc(/C=N/NC(=S)NC2CC3CCC2C3)cc1 (stereo not drawn)	-4	?	2%	?	-5%	-9%
CN(C)c1ccc(CNC(=O)CC[C@H]2O[C@@H](n3cnc4c(NC(=O)c5ccccc5)ncnc43)[C@H](O)[C@@H]2O)cc1	?	-46%	.	-4%	.	.
CCN(C(=O)CN1C(=S)NC(C)(C)CC1C)c1ccc(C)c(C)c1 (stereo not drawn)	40	15µM*	4%	23µM*	1%	2%
CCN(CCO)Cc1csc2ccc(C(C)(C)C)cc12	-57*	?	15%	?	4%	-5%
O=C(NCc1ccon1)C1CCC(=O)N(CCc2ccc(Cl)cc2)C1 (stereo not drawn)	i	-6%	5%	-10%	?	?
O=C(C1=C[C@H](c2csc3ccccc23)C[C@H](OCc2ccc(CO)cc2)O1)N1CCN(Cc2ccc3c(c2)OCO3)CC1	?	16µM*	23µM*	?	-10%[9.22 µM]	-14%
COc1ccc(S(=O)(=O)N2CCCCC2)cc1NC(=O)C1COc2ccccc2O1 (stereo not drawn)	0	23µM*	3%	23µM*	4%	20%
CC(CCC(=O)O)C1CCC2C3CC(O)[C@@H]4CC(O)CC[C@]4(C)C3CC[C@@]12C (stereo partly drawn)	.	4%	.	-9%	.	.
CCN1C[C@@H]2[C@@H]3C(=O)N(C)C(=O)[C@@H]3[C@](CC)(C1=O)N2C(=O)c1ccc(C(C)(C)C)cc1	19	-1%	-17%	-13%	4%	-2%
COC(=O)c1ccccc1NC(=O)c1ccc2c(c1)OCCCO2	32	-21%	?	-4%	-4%	?
COc1ccc(/C=C/c2nc(C#N)c(N3CCCCCC3)o2)cc1OC	.	12µM*	.	8.2µM*	.	.
COc1ccc(C(=O)c2coc3ccc(O)c(CN4CCOCC4)c23)cc1	-7	12µM*	7%	?	1%	-16%
c1cc(-c2nnc3n2CCCCC3)ccn1	6	4%	0%	9%	-1%	0%
